Measurements from the supplement of paper PMC10849652.
Of roughly 7,900 targets only a part is listed; those with a hit were picked by preference. About 0.6% of all pairs of compound and target were hits.

Key:
Assay in all cases: log2 fold change, soluble protein after heating vs DMSO (PISA); higher = thermal stabilisation; K562 cells, 10 uM, 30 min; active = over 0.2 and 3.5 SD of the protein, either way, in both replicates (recomputed)
erlotinib = compound: C#Cc1cccc(Nc2ncnc3cc(OCCOC)c(OCCOC)cc23)c1 [erlotinib]
In short: (§1)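 Soluble protein was quantified by TMTpro 16plex LC-MS/MS after channel sums were equalised. It was obtained as the supernatant after 21,000xg for 90 min from pooled aliquots of K562 cells (2×10^6 cells/mL, 10 μM compound, 30 min) heated for 3 min across 48°C-58°C and extracted in PBS with 0.5% NP-40 at 4°C. Thermal stability values are relative to control samples and come from duplicates. They are given as log2 fold changes.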

[1] = compound: C/C(=N\NC(=O)C1=CC(=CC=C1)S(=O)(=O)N2CCOCC2)/C3=C(C=CC(=C3)Cl)O
In short: as §1

[2] = compound: C1=CC(=C(C=C1Cl)C2=NC3=NC=CN=C3C(=N2)NC4=CC=NC=C4)F
In short: as §1

[3] = compound: C1=CC(=CC=C1C2=NC3=C(N2)C=C(C=C3)C(=O)N)OC4=CC=C(C=C4)Cl
In short: as §1

[4] = compound: C1=CC2=C(C=CC(=C2)/C=C\3/C(=O)NC(=NCC4=CC=CS4)S3)N=C1
In short: as §1

[5] = compound: C1=CC2=NC=CN=C2C=C1/C=C/3\C(=O)NC(=O)S3
In short: as §1

[6] = compound: C1=CC=C(C=C1)C2=NC(=C(N2)C3=CC=NC=C3)C4=CC(=C(C=C4)Cl)O
In short: as §1

[7] = compound: C1=CC=C2C(=C1)C3=NNC4=CC=CC(=C43)C2=O
In short: as §1

[8] = compound: C1CCN(C1)C(=O)NC2=CC=CC(=C2)NC3=NC=C(C(=N3)NCCC4=CN=CN4)Br
In short: as §1

[9] = compound: C1CN(CCC1(CC2=CC=C(C=C2)Cl)N)C3=NC=NC4=C3C=CN4
In short: as §1

IRAK-1-4 Inhibitor I = compound: C1COCCN1CCN2C3=CC=CC=C3N=C2NC(=O)C4=CC(=CC=C4)[N+](=O)[O-] [IRAK-1-4 Inhibitor I]
In short: as §1

ibrutinib = compound: C=CC(=O)N1CCC[C@@H](n2nc(-c3ccc(Oc4ccccc4)cc3)c3c(N)ncnc32)C1 [ibrutinib]
In short: as §1

[10] = compound: CC(=O)c1cnc2ccc(-c3cc(Cl)c(O)c(Cl)c3)nc2c1N[C@H]1CC[C@H](CN(C)C)CC1
In short: as §1

ralimetinib = compound: CC(C)(C)Cn1c(N)nc2ccc(-c3[nH]c(C(C)(C)C)nc3-c3ccc(F)cc3)nc21 [ralimetinib]
In short: as §1

[11] = compound: CC(C)(O)CC(=O)NCCn1ccc2ncnc(Nc3ccc(Oc4cccc(C(F)(F)F)c4)c(Cl)c3)c21
In short: as §1

[12] = compound: CC(C)C1=C2N=C(C=C(N2N=C1)NCC3=CC=CC=C3)NCCCCCCN
In short: as §1

[13] = compound: CC(C)C[C@@H](C=O)NC(=O)[C@H](CC(C)C)NC(=O)[C@H](CC(C)C)NC(=O)OCc1ccccc1
In short: as §1

pinometostat = compound: CC(C)N(C[C@H]1O[C@@H](n2cnc3c(N)ncnc32)[C@H](O)[C@@H]1O)[C@H]1C[C@@H](CCc2nc3cc(C(C)(C)C)ccc3[nH]2)C1 [pinometostat]
In short: as §1

[14] = compound: CC1=C(C(CC(=O)N1)C2=CC=C(C=C2)C(F)(F)F)C(=O)NC3=C(C=C4C(=C3)C=NN4)F
In short: as §1

[15] = compound: CC1=C(C2=C(C=C1)C(=O)C3=CC=CC=C3N2CCCN)C
In short: as §1

Measured: log2 fold change

SHCBP1 (UniProt Q8NEM2)
UniProt Q8NEM2, sequence (Q8NEM2 whole entry, looked up): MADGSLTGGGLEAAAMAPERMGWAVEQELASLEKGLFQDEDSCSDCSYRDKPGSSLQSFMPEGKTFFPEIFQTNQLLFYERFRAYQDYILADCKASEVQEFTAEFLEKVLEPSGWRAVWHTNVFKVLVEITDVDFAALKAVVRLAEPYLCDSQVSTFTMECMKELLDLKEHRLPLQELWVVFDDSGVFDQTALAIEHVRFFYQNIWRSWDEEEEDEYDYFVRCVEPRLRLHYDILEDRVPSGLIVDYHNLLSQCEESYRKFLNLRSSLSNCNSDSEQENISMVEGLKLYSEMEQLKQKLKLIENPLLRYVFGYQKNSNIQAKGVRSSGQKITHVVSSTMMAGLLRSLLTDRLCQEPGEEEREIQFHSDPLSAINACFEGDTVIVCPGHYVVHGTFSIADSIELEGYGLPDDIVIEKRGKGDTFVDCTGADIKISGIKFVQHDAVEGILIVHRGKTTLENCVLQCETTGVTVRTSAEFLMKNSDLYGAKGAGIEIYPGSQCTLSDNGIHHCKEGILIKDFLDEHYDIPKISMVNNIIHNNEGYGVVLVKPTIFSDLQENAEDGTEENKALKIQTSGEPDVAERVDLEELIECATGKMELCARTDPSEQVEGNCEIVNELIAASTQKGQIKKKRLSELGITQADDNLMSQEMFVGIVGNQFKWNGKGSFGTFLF
inactive: erlotinib -0.013 | [1] -0.029 | [2] -0.027 | [3] 0.018 | [4] 0.137 | [5] 0.028 | [6] -0.104 | [7] 0.054 | [8] 0.127 | [9] -0.128 | IRAK-1-4 Inhibitor I -0.11 | ibrutinib -0.072 | [10] -0.013 | ralimetinib 0.025 | [11] -0.121 | [13] 0.012 | pinometostat 0.066 | [14] 0.074 | [15] 0.02
active: [12] -0.516

RUFY1 (UniProt Q96T51)
inactive: erlotinib 0.01 | [1] 0.094 | [2] -0.046 | [3] -0.018 | [4] 0.022 | [5] 0.034 | [6] -0.027 | [7] 0 | [8] 0.031 | [9] -0.084 | IRAK-1-4 Inhibitor I -0.019 | ibrutinib -0.002 | [10] 0.101 | ralimetinib 0.034 | [11] -0.092 | [12] -0.182 | [13] 0.011 | pinometostat 0.083 | [14] -0.003 | [15] -0.014

RPP14 (UniProt O95059)
UniProt O95059, sequence (O95059 whole entry, looked up): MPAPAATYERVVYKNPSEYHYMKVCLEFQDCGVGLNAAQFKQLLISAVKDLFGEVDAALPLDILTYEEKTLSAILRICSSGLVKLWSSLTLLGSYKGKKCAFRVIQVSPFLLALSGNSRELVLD
inactive: erlotinib -0.047 | [1] 0.09 | [2] -0.077 | [3] 0.059 | [4] -0.046 | [5] -0.023 | [6] 0.012 | [7] -0.022 | [8] -0.017 | [9] 0.021 | IRAK-1-4 Inhibitor I -0.035 | ibrutinib 0.073 | [10] -0.021 | ralimetinib 0.009 | [11] 0.051 | [12] -0.021 | [13] 0 | pinometostat 0.021 | [14] 0.041 | [15] -0.04

RTN4IP1 (UniProt Q8WWV3)
UniProt Q8WWV3, sequence (Q8WWV3 whole entry, looked up): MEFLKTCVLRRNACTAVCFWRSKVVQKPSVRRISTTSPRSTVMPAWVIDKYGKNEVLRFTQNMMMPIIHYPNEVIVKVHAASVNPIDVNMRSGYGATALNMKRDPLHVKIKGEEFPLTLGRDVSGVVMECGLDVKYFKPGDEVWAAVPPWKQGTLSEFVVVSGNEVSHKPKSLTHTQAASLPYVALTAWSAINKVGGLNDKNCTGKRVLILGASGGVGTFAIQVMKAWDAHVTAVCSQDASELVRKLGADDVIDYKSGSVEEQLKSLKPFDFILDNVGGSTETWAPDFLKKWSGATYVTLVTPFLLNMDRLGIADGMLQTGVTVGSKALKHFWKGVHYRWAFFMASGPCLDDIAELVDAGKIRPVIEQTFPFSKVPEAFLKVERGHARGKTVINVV
inactive: erlotinib 0.016 | [1] 0 | [2] 0.041 | [3] 0.066 | [4] 0.048 | [5] -0.08 | [6] 0.014 | [7] 0.027 | [8] -0.064 | [9] 0.074 | IRAK-1-4 Inhibitor I -0.036 | ibrutinib 0.214 | [10] -0.326 | ralimetinib 0.034 | [11] -0.046 | [12] 0.063 | [13] -0.009 | pinometostat 0.02 | [14] -0.039 | [15] 0.14

RAB8B (UniProt Q92930)
UniProt Q92930, sequence (Q92930 whole entry, looked up): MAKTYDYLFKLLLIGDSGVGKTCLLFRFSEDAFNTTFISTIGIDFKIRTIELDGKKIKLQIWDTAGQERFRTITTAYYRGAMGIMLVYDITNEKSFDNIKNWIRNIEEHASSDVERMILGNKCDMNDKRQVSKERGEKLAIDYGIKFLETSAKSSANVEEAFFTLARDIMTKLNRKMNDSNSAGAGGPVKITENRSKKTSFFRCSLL
inactive: erlotinib 0.258 | [1] 0.085 | [3] 0.028 | [4] -0.02 | [5] 0.145 | [6] 0.029 | [7] 0.012 | [8] 0.027 | [9] -0.043 | IRAK-1-4 Inhibitor I 0.028 | ibrutinib -0.009 | [10] 0 | ralimetinib -0.001 | [11] -0.047 | [12] -0.002 | [13] 0.046 | pinometostat -0.091 | [14] 0.019 | [15] 0.004
active: [2] 0.332

RRAGC (UniProt Q9HB90)
UniProt Q9HB90, sequence (Q9HB90 whole entry, looked up): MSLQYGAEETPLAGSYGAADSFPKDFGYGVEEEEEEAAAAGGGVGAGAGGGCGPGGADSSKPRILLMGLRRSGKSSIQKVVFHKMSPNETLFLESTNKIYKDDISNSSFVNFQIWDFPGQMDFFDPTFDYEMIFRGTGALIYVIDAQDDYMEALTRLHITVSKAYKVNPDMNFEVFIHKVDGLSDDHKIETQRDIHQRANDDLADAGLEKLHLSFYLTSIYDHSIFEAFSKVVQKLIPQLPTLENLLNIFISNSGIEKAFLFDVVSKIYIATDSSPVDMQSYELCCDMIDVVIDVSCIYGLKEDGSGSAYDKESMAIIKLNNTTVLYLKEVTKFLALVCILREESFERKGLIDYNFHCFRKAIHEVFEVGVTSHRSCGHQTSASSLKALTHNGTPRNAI
inactive: erlotinib 0.014 | [1] 0.03 | [2] 0.047 | [3] -0.007 | [4] 0.019 | [5] 0.013 | [6] -0.051 | [7] -0.02 | [8] 0.014 | [9] 0.052 | IRAK-1-4 Inhibitor I 0.033 | ibrutinib -0.009 | [10] -0.057 | ralimetinib -0.056 | [11] 0.004 | [12] -0.18 | [13] 0.068 | pinometostat -0.008 | [14] 0.024 | [15] 0.034

RSF1 (UniProt Q96T23)
active: [15] -1.48
inactive: erlotinib 0.034 | [1] 0.152 | [2] 0.031 | [3] 0.126 | [4] 0.039 | [5] 0.012 | [6] 0.089 | [7] -0.057 | [8] 0.01 | [9] 0.006 | IRAK-1-4 Inhibitor I -0.188 | ibrutinib -0.054 | [10] 0.043 | ralimetinib 0.019 | [11] -0.175 | [12] -0.114 | [13] -0.058 | pinometostat -0.123 | [14] 0.028

RBM4 (UniProt Q9BWF3)
UniProt Q9BWF3, sequence (Q9BWF3 whole entry, looked up): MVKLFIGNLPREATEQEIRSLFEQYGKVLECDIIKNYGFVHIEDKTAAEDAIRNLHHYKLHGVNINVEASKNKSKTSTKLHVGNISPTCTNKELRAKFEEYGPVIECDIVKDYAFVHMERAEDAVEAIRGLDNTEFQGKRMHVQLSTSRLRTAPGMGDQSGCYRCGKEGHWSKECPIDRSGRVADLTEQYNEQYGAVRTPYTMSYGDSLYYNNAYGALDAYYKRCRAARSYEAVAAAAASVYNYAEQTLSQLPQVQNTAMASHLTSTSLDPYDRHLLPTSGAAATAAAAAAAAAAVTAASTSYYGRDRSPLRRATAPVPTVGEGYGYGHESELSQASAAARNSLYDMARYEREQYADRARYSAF
inactive: erlotinib 0.02 | [1] 0 | [2] -0.102 | [3] 0.011 | [4] -0.012 | [5] 0.054 | [6] -0.041 | [7] -0.035 | [8] 0.012 | [9] -0.009 | IRAK-1-4 Inhibitor I -0.038 | ibrutinib -0.023 | [10] -0.083 | ralimetinib 0.099 | [11] 0.019 | [12] -0.136 | [13] 0.074 | pinometostat 0.076 | [14] 0.007 | [15] -0.027

SDCBP (UniProt O00560)
UniProt O00560, sequence (O00560 whole entry, looked up): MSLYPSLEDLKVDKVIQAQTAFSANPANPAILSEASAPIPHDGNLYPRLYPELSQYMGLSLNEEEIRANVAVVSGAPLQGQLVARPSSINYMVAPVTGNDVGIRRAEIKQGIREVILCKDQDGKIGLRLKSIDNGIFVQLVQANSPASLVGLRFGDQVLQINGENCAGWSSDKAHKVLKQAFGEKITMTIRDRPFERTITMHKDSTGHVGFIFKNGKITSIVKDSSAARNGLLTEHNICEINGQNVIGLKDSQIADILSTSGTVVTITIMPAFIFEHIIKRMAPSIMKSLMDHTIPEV
inactive: erlotinib -0.048 | [1] -0.1 | [2] -0.058 | [3] 0.047 | [4] -0.036 | [5] -0.008 | [6] 0.034 | [7] 0.002 | [8] -0.021 | [9] -0.045 | IRAK-1-4 Inhibitor I 0.021 | ibrutinib 0.139 | [10] -0.02 | ralimetinib -0.036 | [11] -0.064 | [13] 0.181 | pinometostat 0.057 | [14] 0.073 | [15] -0.007
active: [12] -0.671

ROR2 (UniProt Q01974)
UniProt Q01974, sequence (Q01974 whole entry, looked up): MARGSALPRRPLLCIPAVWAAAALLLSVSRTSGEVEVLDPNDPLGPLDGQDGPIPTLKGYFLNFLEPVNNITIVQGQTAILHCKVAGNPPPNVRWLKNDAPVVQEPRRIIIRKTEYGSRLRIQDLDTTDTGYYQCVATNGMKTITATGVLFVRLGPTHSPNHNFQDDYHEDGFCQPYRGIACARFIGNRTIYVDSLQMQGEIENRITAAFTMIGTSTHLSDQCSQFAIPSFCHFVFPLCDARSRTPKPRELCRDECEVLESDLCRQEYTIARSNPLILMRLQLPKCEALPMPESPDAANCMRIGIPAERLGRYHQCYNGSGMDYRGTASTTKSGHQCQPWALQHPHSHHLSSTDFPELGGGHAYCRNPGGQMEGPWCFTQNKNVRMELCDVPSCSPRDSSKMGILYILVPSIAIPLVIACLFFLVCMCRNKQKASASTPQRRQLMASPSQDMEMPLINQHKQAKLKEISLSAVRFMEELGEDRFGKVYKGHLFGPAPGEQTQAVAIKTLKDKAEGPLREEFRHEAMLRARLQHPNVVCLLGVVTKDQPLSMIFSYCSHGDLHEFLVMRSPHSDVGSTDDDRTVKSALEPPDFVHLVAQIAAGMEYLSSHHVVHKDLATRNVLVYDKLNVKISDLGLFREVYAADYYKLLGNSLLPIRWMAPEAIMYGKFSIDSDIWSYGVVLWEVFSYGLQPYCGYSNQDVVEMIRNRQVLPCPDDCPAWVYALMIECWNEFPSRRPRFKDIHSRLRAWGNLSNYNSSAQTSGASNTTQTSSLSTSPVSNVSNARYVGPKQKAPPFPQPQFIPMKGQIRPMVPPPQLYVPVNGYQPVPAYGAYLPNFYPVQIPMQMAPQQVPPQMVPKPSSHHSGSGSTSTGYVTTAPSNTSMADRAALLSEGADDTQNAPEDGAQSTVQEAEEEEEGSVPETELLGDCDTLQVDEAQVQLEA
inactive: erlotinib -0.045 | [1] 0.058 | [2] 0.01 | [3] 0.023 | [4] 0.02 | [5] 0.011 | [6] 0.076 | [7] -0.024 | [8] -0.041 | [9] -0.001 | IRAK-1-4 Inhibitor I -0.003 | ibrutinib -0.014 | ralimetinib 0.045 | [11] -0.058 | [12] -0.018 | [13] -0.001 | pinometostat 0.045 | [14] -0.059 | [15] 0.115
active: [10] -0.72

RPS3A (UniProt P61247)
inactive: erlotinib -0.178 | [1] -0.041 | [2] -0.232 | [3] 0.062 | [4] -0.039 | [5] -0.035 | [6] -0.028 | [7] 0 | [8] 0.088 | [9] -0.162 | IRAK-1-4 Inhibitor I -0.133 | ibrutinib 0.028 | [10] 0.072 | ralimetinib 0.053 | [11] 0.069 | [12] -0.071 | [13] 0.059 | pinometostat 0.108 | [14] 0.03
active: [15] -0.565

RCOR1 (UniProt Q9UKL0)
UniProt Q9UKL0, sequence (Q9UKL0 whole entry, looked up): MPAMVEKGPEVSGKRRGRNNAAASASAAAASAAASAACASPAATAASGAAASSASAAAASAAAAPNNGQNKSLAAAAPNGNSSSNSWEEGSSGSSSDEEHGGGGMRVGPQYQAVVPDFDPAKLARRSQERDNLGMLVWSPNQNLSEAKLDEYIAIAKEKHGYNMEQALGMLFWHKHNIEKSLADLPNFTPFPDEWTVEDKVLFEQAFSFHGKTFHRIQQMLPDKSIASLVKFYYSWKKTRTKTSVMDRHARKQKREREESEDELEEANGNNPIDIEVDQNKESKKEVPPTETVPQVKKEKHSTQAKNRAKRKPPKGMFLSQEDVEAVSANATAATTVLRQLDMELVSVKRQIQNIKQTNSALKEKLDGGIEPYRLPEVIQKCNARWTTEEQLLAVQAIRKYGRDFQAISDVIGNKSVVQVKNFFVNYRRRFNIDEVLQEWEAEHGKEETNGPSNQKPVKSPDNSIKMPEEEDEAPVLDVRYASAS
inactive: erlotinib 0.033 | [1] 0.069 | [2] -0.043 | [3] -0.056 | [4] 0.134 | [5] -0.013 | [6] 0.076 | [7] -0.011 | [8] -0.006 | [9] -0.043 | IRAK-1-4 Inhibitor I -0.037 | ibrutinib -0.036 | [10] -0.14 | ralimetinib 0.002 | [11] -0.08 | [12] 0.002 | [13] -0.034 | pinometostat 0.026 | [14] 0.025 | [15] 0.021

RPS16 (UniProt P62249)
active: [15] -0.6
inactive: erlotinib -0.166 | [1] -0.108 | [2] -0.258 | [3] 0.049 | [4] -0.075 | [5] -0.043 | [6] -0.049 | [7] 0.002 | [8] 0.025 | [9] -0.2 | IRAK-1-4 Inhibitor I -0.137 | ibrutinib 0.036 | [10] 0.054 | ralimetinib 0.032 | [11] 0.011 | [12] -0.02 | [13] 0.035 | pinometostat 0.102 | [14] 0.057

RBM17 (UniProt Q96I25)
UniProt Q96I25, sequence (Q96I25 whole entry, looked up): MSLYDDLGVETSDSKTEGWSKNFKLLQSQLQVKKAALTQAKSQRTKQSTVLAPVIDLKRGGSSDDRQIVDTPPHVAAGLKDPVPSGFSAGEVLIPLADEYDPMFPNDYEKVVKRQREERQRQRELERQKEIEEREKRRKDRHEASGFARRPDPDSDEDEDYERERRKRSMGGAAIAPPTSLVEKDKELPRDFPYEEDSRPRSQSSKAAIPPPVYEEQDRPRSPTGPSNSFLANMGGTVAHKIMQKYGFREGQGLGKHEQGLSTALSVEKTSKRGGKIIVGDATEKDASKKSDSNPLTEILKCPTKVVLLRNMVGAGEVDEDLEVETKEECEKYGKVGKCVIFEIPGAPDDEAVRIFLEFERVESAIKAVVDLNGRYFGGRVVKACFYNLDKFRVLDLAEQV
inactive: erlotinib 0.039 | [1] 0.044 | [2] 0.015 | [3] -0.023 | [4] -0.085 | [5] -0.029 | [6] 0.1 | [7] 0.011 | [8] -0.08 | [9] -0.16 | IRAK-1-4 Inhibitor I -0.037 | ibrutinib 0.114 | [10] -0.179 | ralimetinib 0.158 | [11] -0.077 | [12] -0.053 | [13] 0.029 | pinometostat 0.11 | [14] -0.005 | [15] 0.012

RHEB (UniProt Q15382)
UniProt Q15382, sequence (Q15382 whole entry, looked up): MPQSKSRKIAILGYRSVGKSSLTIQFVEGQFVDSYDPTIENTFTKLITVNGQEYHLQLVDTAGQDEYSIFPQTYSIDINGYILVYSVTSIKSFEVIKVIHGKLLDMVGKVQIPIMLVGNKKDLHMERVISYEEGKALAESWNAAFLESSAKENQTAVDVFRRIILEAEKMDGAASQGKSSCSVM
inactive: erlotinib 0.028 | [1] 0.042 | [2] 0.075 | [3] -0.041 | [4] 0.008 | [5] 0.008 | [6] -0.008 | [7] -0.004 | [8] -0.005 | [9] 0.041 | IRAK-1-4 Inhibitor I 0.006 | ibrutinib -0.016 | [10] -0.04 | ralimetinib -0.112 | [11] -0.01 | [12] 0.027 | [13] -0.055 | pinometostat -0.035 | [14] -0.014 | [15] 0.093

RRS1 (UniProt Q15050)
UniProt Q15050, sequence (Q15050 whole entry, looked up): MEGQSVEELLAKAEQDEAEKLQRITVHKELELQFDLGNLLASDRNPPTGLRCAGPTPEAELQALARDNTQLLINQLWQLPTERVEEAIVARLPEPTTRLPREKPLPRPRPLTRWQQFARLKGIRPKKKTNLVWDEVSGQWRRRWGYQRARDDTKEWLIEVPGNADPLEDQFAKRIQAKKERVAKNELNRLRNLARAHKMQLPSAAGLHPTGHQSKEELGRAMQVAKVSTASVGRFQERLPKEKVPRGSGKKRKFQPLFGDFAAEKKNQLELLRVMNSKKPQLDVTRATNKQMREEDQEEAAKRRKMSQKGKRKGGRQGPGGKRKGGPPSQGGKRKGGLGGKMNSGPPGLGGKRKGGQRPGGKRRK
inactive: erlotinib -0.099 | [1] -0.205 | [2] -0.536 | [3] -0.003 | [4] -0.095 | [5] 0.004 | [6] -0.18 | [7] -0.018 | [8] 0.162 | [9] -0.219 | IRAK-1-4 Inhibitor I -0.084 | ibrutinib 0.04 | [10] 0.217 | ralimetinib 0.118 | [11] 0.229 | [12] 0.312 | [13] 0.067 | pinometostat 0.297 | [14] -0.11
active: [15] -1
